A1 inh – caspase 3/7 activation in MEF A1-2A-BIM cells, primary screen, A1 inhibitor project, cell-based, luminescence, HTS | caspase activation, % (concentration not given with the values) | AID 2462, 2010 | 330,000 compounds, 0.066% hits | Caspase-Glo 3/7 luminescence, 3 h; percent of clofoctol response, vehicle zero;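 active means over half of replicate activation scores above 10%, or exactly half above 10 with the replicate mean above 10; inconclusive means replicate mean below 10 yet half the replicates above 10; inactive means over half of replicates below 10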
B2AR ag – beta2AR agonists driving receptor internalization, primary screen, cell-based, FAP fluorogen, flow cytometry | Beta-2 adrenergic receptor (Homo sapiens), P07550 | response, % (no concentration beside the values) | 340,000 compounds, 0.43% hits | Am2.2-beta2AR cells | AID 504454, 2011;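 active means response above a set limit, near 3 SD of response in nonfluorescent compounds, cut at about 42% in these data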
Target sequence (P07550 whole entry, looked up): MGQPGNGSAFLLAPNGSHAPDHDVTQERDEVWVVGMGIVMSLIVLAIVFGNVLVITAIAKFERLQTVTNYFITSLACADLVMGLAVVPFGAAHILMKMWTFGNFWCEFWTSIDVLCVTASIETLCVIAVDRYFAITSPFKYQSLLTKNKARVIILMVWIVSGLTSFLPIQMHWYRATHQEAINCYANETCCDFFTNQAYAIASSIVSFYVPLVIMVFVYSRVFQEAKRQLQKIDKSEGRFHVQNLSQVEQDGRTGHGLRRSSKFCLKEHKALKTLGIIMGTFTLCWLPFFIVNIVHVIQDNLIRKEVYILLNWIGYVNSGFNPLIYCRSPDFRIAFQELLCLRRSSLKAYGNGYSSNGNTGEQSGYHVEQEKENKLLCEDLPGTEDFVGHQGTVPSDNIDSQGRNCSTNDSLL
DYRK1A inh – rat Dyrk1A kinase inhibitors, primary screen, biochemical, single point, plate reader | 310,000 compounds, 0.43% hits | AID 504441, 2011 | inhibition, % at 12.5 µM | Dual specificity tyrosine-phosphorylation-regulated kinase 1A (Rattus norvegicus), Q63470 | ADP-Glo luminescence, NFATc1 peptide; in the data active means inhibition above about 50%
dFosB act – activators of delta FosB homodimer, primary screen, biochemical, fluorescence polarization, TAMRA-CDK5 oligo, single point; Protein FosB (Mus musculus), P13346; purified delta FosB; percent of positive-control signal above neutral wells; activation, % at 25 µM; 340,000 compounds, 0.99% hits; AID 493131, 2011;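 active means mean activation above about 17%, with every replicate also reaching it, limit read from the data, passing the limit was not always enough; inconclusive means only one of the two conditions met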
A number is an active result; . = inactive; ? = inconclusive; / = no result shown; ! = not confirmed by another sample. An excerpt weighted towards active compounds, which were near 1.6% of everything screened.

SMILES	A1 inh	B2AR ag	DYRK1A inh	dFosB act
CC(C)NCC(O)COCCOc1ccc(Cl)cc1 (stereo not drawn)	.	.	.	.
Cc1ccccc1C(=O)O/N=C(\N)c1ccccc1	.	.	55	.
Cc1cccc(C=NOCCc2ccccc2)n1	/	.	.	.
Cc1ccc(-c2nn(-c3ccccc3)cc2/C=N/NC(=O)CSc2nnc(C)n2-c2ccccc2)cc1	.	89.4	.	.
O=C(Cn1cc(/C=C\[N+](=O)[O-])c2ccccc21)Nc1ccccc1	.	84	.	.
CC[n+]1c(/C=C/C=C/N(C(C)=O)c2ccccc2)sc2ccccc21	.	.	.	43
CCCS(=O)(=O)Nc1ccc(Nc2c3ccccc3nc3ccccc23)c(OC)c1	/	.	.	54
Cc1ccc2c(c1)N(CC(=O)NCCCN1CCN(C)CC1)C(=O)CO2	.	.	.	.
COc1ccc2nc(NC(C)=O)sc2c1	.	.	.	.
CCOc1cc(S(=O)(=O)NCCCN2CCOCC2)c(C)cc1C	.	.	.	.
Cc1cc(C)cc(N=Cc2c(O)c3ccccc3oc2=O)c1	10	.	/	.
O=C(NCc1ccccc1Cl)c1cccc2c1C(=O)c1ccc(-c3ccc(OC(F)(F)F)cc3)cc1S2(=O)=O	10	.	.	.
O=C(COc1cccc2cccnc12)N/N=C/c1ccc(O)cc1	.	.	.	19
COc1cccc(NC(=O)Nc2ccncc2)c1	.	.	.	.
COc1ccc(C(=O)Nc2ccc(C(=O)Nc3cccnc3)cc2)cc1	.	54	.	.
O=Cc1cc2ccccc2nc1SCc1ccc(Cl)cc1	.	46	.	.
O=C1C=CC(=O)N1CCNc1ncc(C(F)(F)F)cc1Cl	/	69	.	.
Cc1ccc(C(=O)Nc2cccc(C(O)c3ccccc3)c2)cc1 (stereo not drawn)	.	.	.	.
Cc1c(OCC(=O)NCC(O)c2ccccc2)ccc2c(-c3ccccc3)cc(=O)oc12 (stereo not drawn)	.	.	.	.
Nc1nc(COc2ccccc2C=O)nc(Nc2ccccc2)n1	.	.	.	59
COc1ccc(/C=N/NC(=O)c2nc(Cl)c(Cl)c(N)c2Cl)cc1COc1ccccc1F	.	49.8	.	.
C=C(NC(=O)C(=C)NC(=O)c1csc(C2=NC3c4csc(n4)C4NC(=O)c5csc(n5)C(C(C)(O)C(C)O)NC(=O)C5CSC(=N5)/C(=C/C)NC(=O)C(C(C)O)NC(=O)c5csc(n5)C3(CC2)NC(=O)C(C)NC(=O)C(=C)NC(=O)C(=C)NC(=O)C(C(C)C)NC2C=Cc3c(C(C)O)cc(nc3C2O)C(=O)OC4C)n1)C(N)=O (stereo not drawn)	/	.	.	17
Cc1c(C(=O)N/N=C/c2c(O)ccc3ccccc23)nnn1-c1nonc1N	.	.	.	38
c1ccc(CNc2ncnc3ccccc23)cc1	.	.	.	.
CCOC(=O)c1c2ccc(OCC(=O)N/N=C/c3ccc(C)cc3)cc2n2ccccc12	35	.	.	.
SMILES	A1 inh	B2AR ag	DYRK1A inh	dFosB act
COc1cc2ccc(=O)oc2c(O)c1OCC=C(C)C	.	.	.	.
N#CC(C#N)=C1C=CC=CN1/C(=C\c1ccccc1Cl)C(=O)c1ccccc1	14	105	.	.
COc1ccc(C2Nc3ccc4ccccc4c3-c3c2c(=O)oc2ccccc32)cc1 (stereo not drawn)	8.7	.	.	?
COc1ccccc1CN1CCN(S(=O)(=O)c2ccc(C)cc2)CC1	.	.	.	.
c1cc2c3c(cccc3c1)NC1(CCCC1)N2	/	.	/	63
COc1cccc(NC(=O)CN(C)C(=O)c2cc(-c3ccccc3)nn2-c2ccccc2)c1	.	.	.	.
COc1ccc2o/c(=N\O)c(C(=O)Nc3ccccc3OC)cc2c1	.	53	.	.
COCCN(CC(=O)Nc1cccc(C)c1C)C(=O)c1ccc(S(=O)(=O)N2CCOCC2)cc1	/	.	/	.
CC1=NOC(=O)/C1=C\c1ccc(-c2ccc(Cl)cc2Cl)o1	/	99	.	.
COc1cc2c(C#N)c(N3CCN(C)CC3)nc(N)c2c(N)n1	.	.	.	.
CCN(CC(=O)N1CCOCC1)S(=O)(=O)c1ccc(Cl)cc1	.	.	.	.
COc1ccc(-c2nc(NC(=O)c3c(C)noc3C)sc2C)cc1	/	.	.	.
CC(C)(C)C1CCc2c(C(=O)N/N=C/c3cccs3)csc2C1 (stereo not drawn)	.	94	.	.
CCc1ccc(S(=O)(=O)/N=C2/C=C(Sc3ncn[nH]3)C(=O)c3ccccc32)cc1	.	55	.	.
CCN1CCN(CCCNC(=O)c2ccc(/C=C3/Sc4ccccc4N(Cc4ccccc4F)C3=O)cc2)CC1	.	47	.	.
CN(C)CCNC(=O)c1cccc2[nH]c(-c3ccncc3)nc12	/	.	.	38.2
C=CCOC(=O)C1=C(C)NC(SCC(=O)NC(=O)OCC)=C(C#N)C1c1cccnc1 (stereo not drawn)	.	57!	.	.
O=C(CNC(=O)c1cccc(Cl)c1)Nc1ccc(F)c(F)c1F	.	.	.	.
COc1ccc(CCN(C)C(=O)c2c(C)nn(-c3ccccc3)c2C)cc1OC	.	.	.	.
Cc1ccc(NC(=O)NCC2CCN(Cc3cccc(Cl)c3)CC2)cc1Cl	.	.	.	20
CCOc1cc(C2Nc3cccc4cccc(c34)N2)ccc1O	.	.	.	32
COc1ccc(-c2nn(-c3ccccc3)cc2/C=C/C(=O)OCC(=O)Nc2ccc(C#N)cc2)cc1	.	55.1	.	.
c1ccc(CNc2c3ccccc3nc3ccccc23)cc1	.	.	.	38
COc1cccc(C(=O)/C(C#N)=N/Nc2cccc(-c3ccnc(C)n3)c2)c1	.	.	.	.
N#Cc1ccc(C(=O)N2CCC3CC2c2cc(-c4ccc(F)cc4)ccc23)cc1 (stereo not drawn)	/	.	.	.
SMILES	A1 inh	B2AR ag	DYRK1A inh	dFosB act
OCCC1CN(CC(c2ccccc2)c2ccccc2)CCN1C1CCCC1 (stereo not drawn)	.	.	.	.
N#C/C(=C\c1c(Cl)cccc1Cl)c1nc2ccccc2[nH]1	.	56	.	.
Cc1cc(N2CCN(C(=O)c3ccco3)CC2)n2nc(C)c(-c3ccccc3)c2n1	/	.	.	.
COc1ccc(S(=O)(=O)Nc2cccc(-c3ccc4nncn4n3)c2)c(OC)c1	.	.	.	.
Nc1nonc1-n1nnc(C(=O)N/N=C/c2cc(Br)ccc2O)c1CNc1ccccc1	.	.	.	52
O=C(O)c1ccc(NC2=C/C(=N/S(=O)(=O)c3ccccc3)c3ccccc3C2=O)cc1	/	.	80	.
COC1=CC(=O)C=C(OC)C1=O	/	53	.	.
COc1ccc(/C=C2/Sc3ccc(C(=O)NCCN4CCCCCC4)cc3NC2=O)cc1	.	.	.	82
O=C(Cn1cnc([N+](=O)[O-])c1)c1ccc(Cl)cc1	.	.	.	.
Cc1cccc(NC(=O)COC(=O)CSc2ccccc2)c1C	.	.	/	.
CC(/C=C1\SC(=Nc2cccnc2)NC1=O)=C\c1ccccc1	.	.	/	.

Compound activity from PubChem BioAssay.
